# Measurements as given in the supplement of paper PMC8728848.
# The full list was thinned out, with the strongest signals kept by preference.
# Tests used:
# Test in all cases: glycan array binding signal (z-score within array); higher = stronger binding
# Conditions in all cases: glycan notation: IUPAC condensed, linker removed
# [1] = biological target: Fuc(a1-2)Gal(b1-3)GlcNAc(b1-2)Man(a1-3)[Fuc(a1-2)Gal(b1-3)GlcNAc(b1-2)Man(a1-6)]Man(b1-4)GlcNAc(b1-4)GlcNAc
# Summary of the method: (§1)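 Glycan array data were curated from 3228 arrays in the Consortium for Functional Glycomics database and kept only where the protein sequence was available. Glycan names were converted to IUPAC-condensed notation, and columns mapping to the same glycan were averaged. The binding signal is a within-array Z-score, averaged across arrays of the same protein sequence at different concentrations or buffers and across linkers. Negative Z-scores can be read as non-binding.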
# [2] = biological target: Fuc(a1-2)Gal(b1-3)GlcNAc(b1-3)[Fuc(a1-2)Gal(b1-3)GlcNAc(b1-6)]GalNAc
# Summary of the method: as §1
# [3] = biological target: Fuc(a1-2)Gal(b1-4)GlcNAc(b1-3)Gal(b1-4)GlcNAc
# Summary of the method: as §1
# [4] = biological target: Fuc(a1-2)Gal(b1-4)GlcNAc6S
# Summary of the method: as §1
# [5] = biological target: Fuc(a1-2)Gal3S(b1-4)GlcNAc
# Summary of the method: as §1
# [6] = biological target: Fuc(a1-2)[Gal(a1-3)]Gal(b1-3)GalNAc(b1-3)Gal(a1-4)Gal(b1-4)Glc
# Summary of the method: as §1
# [7] = biological target: Fuc(a1-2)[Gal(a1-3)]Gal(b1-3)GlcNAc(b1-2)Man(a1-3)[Fuc(a1-2)[Gal(a1-3)]Gal(b1-3)GlcNAc(b1-2)Man(a1-6)]Man(b1-4)GlcNAc(b1-4)[Fuc(a1-6)]GlcNAc
# Summary of the method: as §1
# [8] = biological target: Fuc(a1-2)[GalNAc(a1-3)]Gal(b1-4)GlcNAc(b1-3)Gal(b1-4)GlcNAc(b1-3)Gal(b1-4)GlcNAc
# Summary of the method: as §1
# [9] = biological target: Fuc(a1-3)[Gal3S(b1-4)]Glc
# Summary of the method: as §1
# [10] = biological target: Gal(a1-3)Gal(b1-3)[Fuc(a1-4)]GlcNAc(b1-2)Man(a1-3)[Gal(a1-3)Gal(b1-3)[Fuc(a1-4)]GlcNAc(b1-2)Man(a1-6)]Man(b1-4)GlcNAc(b1-4)GlcNAc
# Summary of the method: as §1
# [11] = biological target: Gal(a1-3)Gal(b1-4)[Fuc(a1-3)]GlcNAc
# Summary of the method: as §1
# [12] = biological target: Gal(a1-3)Gal(b1-4)[Fuc(a1-3)]GlcNAc(b1-2)Man(a1-3)[Gal(a1-3)Gal(b1-4)[Fuc(a1-3)]GlcNAc(b1-2)Man(a1-6)]Man(b1-4)GlcNAc(b1-4)GlcNAc
# Summary of the method: as §1
# [13] = biological target: Gal(b1-3)GalNAc(b1-3)Gal(a1-4)Gal(b1-4)Glc
# Summary of the method: as §1
# [14] = biological target: Gal(b1-3)GlcNAc(b1-3)Gal(b1-4)GlcNAc(b1-3)Gal(b1-4)GlcNAc(b1-2)[Gal(b1-3)GlcNAc(b1-3)Gal(b1-4)GlcNAc(b1-3)Gal(b1-4)GlcNAc(b1-6)]Man(a1-6)[Gal(b1-3)GlcNAc(b1-3)Gal(b1-4)GlcNAc(b1-3)Gal(b1-4)GlcNAc(b1-2)Man(a1-3)]Man(b1-4)GlcNAc(b1-4)[Fuc(a1-6)]GlcNAc
# Summary of the method: as §1
# [15] = biological target: Gal(b1-4)GlcNAc(b1-2)Man(a1-6)Man(b1-4)GlcNAc(b1-4)GlcNAc
# Summary of the method: as §1
# [16] = biological target: Gal(b1-4)GlcNAc(b1-3)Gal(b1-4)GlcNAc(b1-3)Gal(b1-4)GlcNAc(b1-2)Man(a1-3)[Gal(b1-4)GlcNAc(b1-3)Gal(b1-4)GlcNAc(b1-3)Gal(b1-4)GlcNAc(b1-2)Man(a1-6)]Man(b1-4)GlcNAc(b1-4)[Fuc(a1-6)]GlcNAc
# Summary of the method: as §1
# [17] = biological target: Gal(b1-4)GlcNAc(b1-3)Gal(b1-4)GlcNAc(b1-3)Gal(b1-4)GlcNAc(b1-2)[Gal(b1-4)GlcNAc(b1-3)Gal(b1-4)GlcNAc(b1-3)Gal(b1-4)GlcNAc(b1-6)]Man(a1-6)[Gal(b1-4)GlcNAc(b1-3)Gal(b1-4)GlcNAc(b1-3)Gal(b1-4)GlcNAc(b1-2)Man(a1-3)]Man(b1-4)GlcNAc(b1-4)[Fuc(a1-6)]GlcNAc
# Summary of the method: as §1
# [18] = biological target: Gal(b1-4)GlcNAc(b1-3)Gal(b1-4)GlcNAc(b1-3)Gal(b1-4)GlcNAc(b1-3)Gal(b1-4)GlcNAc(b1-2)Man(a1-3)[Gal(b1-4)GlcNAc(b1-3)Gal(b1-4)GlcNAc(b1-3)Gal(b1-4)GlcNAc(b1-3)Gal(b1-4)GlcNAc(b1-2)Man(a1-6)]Man(b1-4)GlcNAc(b1-4)[Fuc(a1-6)]GlcNAc
# Summary of the method: as §1
# [19] = biological target: Gal(b1-4)GlcNAc(b1-3)Gal(b1-4)GlcNAc(b1-3)Gal(b1-4)GlcNAc(b1-3)Gal(b1-4)GlcNAc(b1-2)[Gal(b1-4)GlcNAc(b1-3)Gal(b1-4)GlcNAc(b1-3)Gal(b1-4)GlcNAc(b1-3)Gal(b1-4)GlcNAc(b1-6)]Man(a1-6)[Gal(b1-4)GlcNAc(b1-3)Gal(b1-4)GlcNAc(b1-3)Gal(b1-4)GlcNAc(b1-3)Gal(b1-4)GlcNAc(b1-2)Man(a1-3)]Man(b1-4)GlcNAc(b1-4)[Fuc(a1-6)]GlcNAc
# Summary of the method: as §1
# [20] = biological target: Gal(b1-4)GlcNAc(b1-3)Gal(b1-4)GlcNAc(b1-3)Gal(b1-4)GlcNAc(b1-3)Gal(b1-4)GlcNAc(b1-3)Gal(b1-4)GlcNAc(b1-2)Man(a1-3)[Gal(b1-4)GlcNAc(b1-3)Gal(b1-4)GlcNAc(b1-3)Gal(b1-4)GlcNAc(b1-3)Gal(b1-4)GlcNAc(b1-3)Gal(b1-4)GlcNAc(b1-2)Man(a1-6)]Man(b1-4)GlcNAc(b1-4)[Fuc(a1-6)]GlcNAc
# Summary of the method: as §1
# [21] = biological target: Gal(b1-4)GlcNAc(b1-3)Gal(b1-4)GlcNAc(b1-3)[Gal(b1-4)GlcNAc(b1-3)Gal(b1-4)GlcNAc(b1-6)]GalNAc
# Summary of the method: as §1
# [22] = biological target: Gal(b1-4)GlcNAc(b1-6)GalNAc
# Summary of the method: as §1
# [23] = biological target: Gal3S(b1-3)GalNAc
# Summary of the method: as §1
# [24] = biological target: Gal6S(b1-4)GlcNAc6S
# Summary of the method: as §1
# [25] = biological target: GalNAc(b1-4)GlcNAc(b1-3)GalNAc(b1-4)GlcNAc
# Summary of the method: as §1
# [26] = biological target: GlcA(b1-3)GlcNAc
# Summary of the method: as §1
binder,measurement,setting,value
"Erv41-EDTA (Saccharomyces cerevisiae), Q04651 (protein) MKFLVNVALVFMVVYISYIYAAAPEHHHHHHDYDIPTTENLYFQGAMGYIDQQYVVDSQVRDTVQINMDIYVNTKCDWLQINVRDQTMDRKLVLEELQLEEMPFFIPYDTKVNDINEIITPELDEILGEAIPAEFREKLDTRSFFDESDPNKAHLPEFNGCHVFGSIPVNRVSGELQITAKSLGYVASRKAPLEELKFNHVINEFSFGDFYPYIDNPLDNTAQFNQDEPLTTYVYYTSVVPTLFKKLGAEVDTNQYSVNDYRYLYKDVAAKGDKMPGIFFKYNFEPLSIVVSDVRL",glycan array binding signal (z-score),[1],0.618
same,glycan array binding signal (z-score),[2],2.18
same,glycan array binding signal (z-score),[3],-0.317
same,glycan array binding signal (z-score),[4],0.642
same,glycan array binding signal (z-score),[5],-0.093
same,glycan array binding signal (z-score),[6],-0.396
same,glycan array binding signal (z-score),[7],0.605
same,glycan array binding signal (z-score),[8],0.784
same,glycan array binding signal (z-score),[9],-0.042
same,glycan array binding signal (z-score),[10],-0.414
same,glycan array binding signal (z-score),[11],-0.74
same,glycan array binding signal (z-score),[12],2.1
same,glycan array binding signal (z-score),[13],1.08
same,glycan array binding signal (z-score),[14],1.31
same,glycan array binding signal (z-score),[15],-0.604
same,glycan array binding signal (z-score),[16],1.64
same,glycan array binding signal (z-score),[17],2.65
same,glycan array binding signal (z-score),[18],2.2
same,glycan array binding signal (z-score),[19],2.63
same,glycan array binding signal (z-score),[20],3.41
same,glycan array binding signal (z-score),[21],1.32
same,glycan array binding signal (z-score),[22],1.98
same,glycan array binding signal (z-score),[23],0.809
same,glycan array binding signal (z-score),[24],-0.128
same,glycan array binding signal (z-score),[25],-0.339
same,glycan array binding signal (z-score),[26],-0.217
